Experiments:
Assay in all cases: log2 ratio of Biotin-Ahx-Ub-VS probe labelling (fragment/DMSO); higher = less target engagement (more negative = stronger competition), active = hit call of the paper (q ≤ 0.05, log2 ratio ≤ -1)
Details in all cases: compound concentration: 200 uM; treatment time: 3 h
USP42 = target: T1, USP42 (UniProt Q9H9J4)
T1 sequence (whole entry): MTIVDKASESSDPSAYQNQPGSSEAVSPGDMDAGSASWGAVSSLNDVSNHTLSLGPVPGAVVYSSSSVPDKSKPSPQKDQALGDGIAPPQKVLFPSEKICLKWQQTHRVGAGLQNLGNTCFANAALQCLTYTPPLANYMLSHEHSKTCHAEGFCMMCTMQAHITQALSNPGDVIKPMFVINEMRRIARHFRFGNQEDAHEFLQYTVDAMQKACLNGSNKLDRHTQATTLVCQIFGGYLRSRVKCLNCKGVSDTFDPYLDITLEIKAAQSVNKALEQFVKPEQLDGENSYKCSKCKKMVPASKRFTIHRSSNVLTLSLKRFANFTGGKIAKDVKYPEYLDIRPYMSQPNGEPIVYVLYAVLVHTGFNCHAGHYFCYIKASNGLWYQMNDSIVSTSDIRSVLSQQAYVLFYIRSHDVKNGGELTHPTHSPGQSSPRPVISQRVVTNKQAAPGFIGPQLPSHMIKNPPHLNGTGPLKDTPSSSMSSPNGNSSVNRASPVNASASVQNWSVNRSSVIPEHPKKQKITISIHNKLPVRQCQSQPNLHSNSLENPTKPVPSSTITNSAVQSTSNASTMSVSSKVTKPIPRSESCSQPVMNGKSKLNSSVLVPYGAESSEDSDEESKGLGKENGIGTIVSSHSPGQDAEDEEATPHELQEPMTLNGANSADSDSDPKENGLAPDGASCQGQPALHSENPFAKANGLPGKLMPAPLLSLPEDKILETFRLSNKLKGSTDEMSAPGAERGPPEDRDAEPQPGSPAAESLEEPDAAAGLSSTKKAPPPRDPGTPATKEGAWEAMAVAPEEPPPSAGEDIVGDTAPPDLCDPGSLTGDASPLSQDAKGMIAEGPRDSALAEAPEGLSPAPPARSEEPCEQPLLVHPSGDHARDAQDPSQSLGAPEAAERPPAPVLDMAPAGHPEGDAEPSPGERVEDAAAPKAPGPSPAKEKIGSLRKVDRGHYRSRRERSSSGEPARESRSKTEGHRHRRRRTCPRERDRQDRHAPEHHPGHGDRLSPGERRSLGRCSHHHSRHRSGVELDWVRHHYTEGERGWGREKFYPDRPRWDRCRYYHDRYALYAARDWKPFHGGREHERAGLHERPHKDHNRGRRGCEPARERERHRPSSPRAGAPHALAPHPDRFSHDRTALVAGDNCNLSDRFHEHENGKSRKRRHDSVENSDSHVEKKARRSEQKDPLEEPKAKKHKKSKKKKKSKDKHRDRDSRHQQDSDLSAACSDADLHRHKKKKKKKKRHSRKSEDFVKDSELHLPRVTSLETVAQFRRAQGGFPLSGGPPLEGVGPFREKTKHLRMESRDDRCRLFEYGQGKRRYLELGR
Procedure, shortened: (§1)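 HEK293T lysate, 495 µg per sample in Tris/CHAPS/IGEPAL buffer with protease inhibitors, was treated in triplicate with fragment at 200 µM or vehicle for 3 h and then with Biotin-Ahx-Ub-VS at 0.5 µM final for 1 h. Labelled DUBs were NeutrAvidin-enriched, digested with LysC and trypsin, and run by diaPASEF LC-MS/MS. Spectronaut label-free quantities were global-median-normalised, and values are average log2 fragment/vehicle ratios by unpaired t-test on proteins with ≥2 unique peptides.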

USP46 = USP46 (UniProt P62068)
Procedure, shortened: as §1

USP47 = target: T2, USP47 (UniProt Q96K76)
T2 sequence (whole entry): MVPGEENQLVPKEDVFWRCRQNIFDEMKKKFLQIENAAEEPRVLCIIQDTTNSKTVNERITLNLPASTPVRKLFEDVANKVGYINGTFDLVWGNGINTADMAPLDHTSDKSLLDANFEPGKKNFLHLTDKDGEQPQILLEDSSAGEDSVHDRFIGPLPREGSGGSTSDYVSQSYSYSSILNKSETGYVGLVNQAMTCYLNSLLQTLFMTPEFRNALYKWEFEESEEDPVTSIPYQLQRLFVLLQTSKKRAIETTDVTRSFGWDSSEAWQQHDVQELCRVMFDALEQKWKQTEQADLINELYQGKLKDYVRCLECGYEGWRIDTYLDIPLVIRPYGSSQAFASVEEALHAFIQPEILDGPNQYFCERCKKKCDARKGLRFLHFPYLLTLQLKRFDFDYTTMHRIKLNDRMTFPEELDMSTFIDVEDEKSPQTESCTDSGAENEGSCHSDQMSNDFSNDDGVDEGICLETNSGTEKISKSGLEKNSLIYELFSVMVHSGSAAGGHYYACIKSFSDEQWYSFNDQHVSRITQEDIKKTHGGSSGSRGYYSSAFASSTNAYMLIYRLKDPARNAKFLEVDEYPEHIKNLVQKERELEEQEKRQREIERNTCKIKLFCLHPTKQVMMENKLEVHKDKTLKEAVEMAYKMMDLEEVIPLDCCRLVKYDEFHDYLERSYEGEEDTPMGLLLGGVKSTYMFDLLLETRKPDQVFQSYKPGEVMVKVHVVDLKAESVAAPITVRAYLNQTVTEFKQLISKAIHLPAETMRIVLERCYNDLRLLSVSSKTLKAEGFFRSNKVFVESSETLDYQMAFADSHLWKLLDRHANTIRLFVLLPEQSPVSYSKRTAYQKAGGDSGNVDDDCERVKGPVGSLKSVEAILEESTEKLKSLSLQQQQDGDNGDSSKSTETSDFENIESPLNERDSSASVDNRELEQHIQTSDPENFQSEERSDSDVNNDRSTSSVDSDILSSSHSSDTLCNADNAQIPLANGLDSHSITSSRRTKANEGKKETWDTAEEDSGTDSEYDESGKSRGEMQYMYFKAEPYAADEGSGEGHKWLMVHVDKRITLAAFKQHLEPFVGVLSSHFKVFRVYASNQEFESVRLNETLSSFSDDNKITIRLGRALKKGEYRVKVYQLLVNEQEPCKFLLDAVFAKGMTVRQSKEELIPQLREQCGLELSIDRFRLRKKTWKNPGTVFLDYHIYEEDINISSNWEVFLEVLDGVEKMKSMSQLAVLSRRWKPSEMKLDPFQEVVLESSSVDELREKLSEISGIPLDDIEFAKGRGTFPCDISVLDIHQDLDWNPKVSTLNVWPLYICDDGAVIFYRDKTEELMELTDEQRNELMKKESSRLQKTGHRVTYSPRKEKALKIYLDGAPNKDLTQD
Procedure, shortened: as §1

USP48 = target: T3, USP48 (UniProt Q86UV5)
T3 sequence (whole entry): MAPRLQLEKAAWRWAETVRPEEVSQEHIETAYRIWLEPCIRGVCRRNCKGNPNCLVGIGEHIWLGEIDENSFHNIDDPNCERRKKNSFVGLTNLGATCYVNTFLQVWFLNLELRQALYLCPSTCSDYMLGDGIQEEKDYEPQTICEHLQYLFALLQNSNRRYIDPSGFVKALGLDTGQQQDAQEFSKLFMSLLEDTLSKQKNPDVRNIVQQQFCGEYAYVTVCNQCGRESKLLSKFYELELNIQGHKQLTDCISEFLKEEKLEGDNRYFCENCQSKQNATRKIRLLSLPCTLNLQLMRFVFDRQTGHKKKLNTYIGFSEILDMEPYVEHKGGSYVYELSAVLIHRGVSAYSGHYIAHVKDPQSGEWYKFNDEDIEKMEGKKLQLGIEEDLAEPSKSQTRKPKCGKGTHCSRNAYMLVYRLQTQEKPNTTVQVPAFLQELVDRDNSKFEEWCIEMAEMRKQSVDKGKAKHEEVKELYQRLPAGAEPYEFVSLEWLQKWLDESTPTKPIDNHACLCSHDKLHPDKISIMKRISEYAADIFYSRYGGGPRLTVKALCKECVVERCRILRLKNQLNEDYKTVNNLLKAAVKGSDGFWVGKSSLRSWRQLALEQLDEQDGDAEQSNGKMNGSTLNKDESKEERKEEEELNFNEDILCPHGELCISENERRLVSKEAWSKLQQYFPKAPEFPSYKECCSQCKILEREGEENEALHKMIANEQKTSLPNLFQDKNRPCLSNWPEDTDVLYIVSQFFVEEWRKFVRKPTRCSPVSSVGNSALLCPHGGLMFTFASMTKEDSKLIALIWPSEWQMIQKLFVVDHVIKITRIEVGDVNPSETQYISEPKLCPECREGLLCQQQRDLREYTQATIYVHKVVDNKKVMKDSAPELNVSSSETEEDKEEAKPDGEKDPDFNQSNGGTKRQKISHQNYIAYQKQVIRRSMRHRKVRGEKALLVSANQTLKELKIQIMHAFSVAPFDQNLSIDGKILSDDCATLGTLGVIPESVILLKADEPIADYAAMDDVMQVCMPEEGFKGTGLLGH
Procedure, shortened: as §1

USP5 = target: T4, USP5 (UniProt P45974)
T4 sequence (whole entry): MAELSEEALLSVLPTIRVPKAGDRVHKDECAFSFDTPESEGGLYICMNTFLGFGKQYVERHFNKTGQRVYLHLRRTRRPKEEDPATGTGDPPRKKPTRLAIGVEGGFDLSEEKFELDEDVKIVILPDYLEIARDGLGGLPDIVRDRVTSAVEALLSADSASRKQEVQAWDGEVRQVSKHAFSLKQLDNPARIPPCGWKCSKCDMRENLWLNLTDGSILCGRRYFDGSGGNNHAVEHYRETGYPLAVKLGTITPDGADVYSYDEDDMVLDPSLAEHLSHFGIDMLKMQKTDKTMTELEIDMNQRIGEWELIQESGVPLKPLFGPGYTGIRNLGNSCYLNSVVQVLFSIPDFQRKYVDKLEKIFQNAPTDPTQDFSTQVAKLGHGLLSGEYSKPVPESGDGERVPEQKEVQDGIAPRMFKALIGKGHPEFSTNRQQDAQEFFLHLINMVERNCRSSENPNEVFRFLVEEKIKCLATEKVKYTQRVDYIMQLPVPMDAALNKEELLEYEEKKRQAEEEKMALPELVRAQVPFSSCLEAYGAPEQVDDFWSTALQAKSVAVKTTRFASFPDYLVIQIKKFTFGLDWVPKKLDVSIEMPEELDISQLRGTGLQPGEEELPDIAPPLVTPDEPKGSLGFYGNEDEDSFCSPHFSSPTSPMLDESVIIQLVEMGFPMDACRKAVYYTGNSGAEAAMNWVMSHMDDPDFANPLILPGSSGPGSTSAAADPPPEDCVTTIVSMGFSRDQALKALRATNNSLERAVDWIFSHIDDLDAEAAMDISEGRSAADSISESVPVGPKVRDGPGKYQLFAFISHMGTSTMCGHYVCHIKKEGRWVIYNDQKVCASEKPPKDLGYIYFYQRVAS
Procedure, shortened: as §1

USP54 = USP54 (UniProt Q70EL1)
Procedure, shortened: as §1

USP7 = USP7 (UniProt Q93009)
Procedure, shortened: as §1

USP8 = target: T5, USP8 (UniProt P40818)
T5 sequence (whole entry): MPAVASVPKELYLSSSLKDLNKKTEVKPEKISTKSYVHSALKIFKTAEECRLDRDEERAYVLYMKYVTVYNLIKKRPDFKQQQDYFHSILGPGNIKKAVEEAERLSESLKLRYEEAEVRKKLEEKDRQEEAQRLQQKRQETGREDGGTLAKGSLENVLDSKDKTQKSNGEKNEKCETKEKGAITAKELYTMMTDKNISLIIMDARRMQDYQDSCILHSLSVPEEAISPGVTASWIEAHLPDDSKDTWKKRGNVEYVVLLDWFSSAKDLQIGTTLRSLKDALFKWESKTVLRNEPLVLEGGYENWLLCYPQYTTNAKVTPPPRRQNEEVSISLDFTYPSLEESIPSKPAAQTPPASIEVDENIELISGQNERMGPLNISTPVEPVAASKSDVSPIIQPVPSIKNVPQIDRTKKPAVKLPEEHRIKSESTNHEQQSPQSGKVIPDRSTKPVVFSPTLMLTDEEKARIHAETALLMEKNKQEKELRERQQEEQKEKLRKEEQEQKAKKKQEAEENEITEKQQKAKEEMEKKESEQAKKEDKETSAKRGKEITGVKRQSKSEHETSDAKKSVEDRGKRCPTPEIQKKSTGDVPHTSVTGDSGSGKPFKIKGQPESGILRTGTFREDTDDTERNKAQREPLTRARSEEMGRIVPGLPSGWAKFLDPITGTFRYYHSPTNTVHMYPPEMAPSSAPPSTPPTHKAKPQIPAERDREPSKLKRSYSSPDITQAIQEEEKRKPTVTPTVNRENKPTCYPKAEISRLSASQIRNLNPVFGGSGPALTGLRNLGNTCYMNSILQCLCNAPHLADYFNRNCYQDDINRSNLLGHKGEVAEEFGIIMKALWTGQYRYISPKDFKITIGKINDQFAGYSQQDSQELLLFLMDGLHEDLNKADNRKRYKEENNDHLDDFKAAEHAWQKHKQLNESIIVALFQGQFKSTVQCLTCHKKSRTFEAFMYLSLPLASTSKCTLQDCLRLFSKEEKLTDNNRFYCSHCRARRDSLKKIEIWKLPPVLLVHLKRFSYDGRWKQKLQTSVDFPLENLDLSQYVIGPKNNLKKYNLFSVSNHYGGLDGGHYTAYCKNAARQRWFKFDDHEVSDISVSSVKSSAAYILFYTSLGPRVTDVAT
Procedure, shortened: as §1

USP9X = USP9X (UniProt Q93008)
Procedure, shortened: as §1

UniProt O00487 = target: UniProt O00487
Procedure, shortened: as §1

Measured: log2 ratio of Biotin-Ahx-Ub-VS probe labelling

Sequence of USP7 (Q93009 whole entry, looked up): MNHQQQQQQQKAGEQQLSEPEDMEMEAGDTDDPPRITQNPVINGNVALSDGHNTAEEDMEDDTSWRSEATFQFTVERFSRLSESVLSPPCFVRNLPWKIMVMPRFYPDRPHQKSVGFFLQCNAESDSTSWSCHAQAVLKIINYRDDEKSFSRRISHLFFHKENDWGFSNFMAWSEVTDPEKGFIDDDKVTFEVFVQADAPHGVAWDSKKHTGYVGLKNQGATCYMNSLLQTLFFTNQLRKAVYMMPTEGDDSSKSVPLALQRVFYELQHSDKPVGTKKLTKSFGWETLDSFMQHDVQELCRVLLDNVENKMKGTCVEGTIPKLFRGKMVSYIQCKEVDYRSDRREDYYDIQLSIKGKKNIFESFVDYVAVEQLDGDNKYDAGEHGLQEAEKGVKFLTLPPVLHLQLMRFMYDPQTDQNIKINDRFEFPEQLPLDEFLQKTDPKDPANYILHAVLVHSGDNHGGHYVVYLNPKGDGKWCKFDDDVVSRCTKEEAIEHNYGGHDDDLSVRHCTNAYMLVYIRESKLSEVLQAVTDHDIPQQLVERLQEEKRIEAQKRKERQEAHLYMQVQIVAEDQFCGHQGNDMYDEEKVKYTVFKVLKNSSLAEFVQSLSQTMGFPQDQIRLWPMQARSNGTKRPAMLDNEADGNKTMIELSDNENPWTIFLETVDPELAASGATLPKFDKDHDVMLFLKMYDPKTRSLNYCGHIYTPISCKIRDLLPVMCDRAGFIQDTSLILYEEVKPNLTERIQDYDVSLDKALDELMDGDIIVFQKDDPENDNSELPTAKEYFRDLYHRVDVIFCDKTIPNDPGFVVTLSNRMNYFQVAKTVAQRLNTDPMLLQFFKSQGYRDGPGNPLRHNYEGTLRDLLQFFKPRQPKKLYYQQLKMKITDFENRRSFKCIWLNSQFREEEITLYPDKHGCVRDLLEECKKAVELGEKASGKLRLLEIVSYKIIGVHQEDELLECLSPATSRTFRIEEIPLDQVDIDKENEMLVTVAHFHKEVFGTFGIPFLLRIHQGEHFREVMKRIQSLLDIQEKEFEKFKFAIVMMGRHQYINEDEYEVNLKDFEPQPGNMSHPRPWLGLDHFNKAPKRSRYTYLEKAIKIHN
Sequence of USP46 (P62068 whole entry): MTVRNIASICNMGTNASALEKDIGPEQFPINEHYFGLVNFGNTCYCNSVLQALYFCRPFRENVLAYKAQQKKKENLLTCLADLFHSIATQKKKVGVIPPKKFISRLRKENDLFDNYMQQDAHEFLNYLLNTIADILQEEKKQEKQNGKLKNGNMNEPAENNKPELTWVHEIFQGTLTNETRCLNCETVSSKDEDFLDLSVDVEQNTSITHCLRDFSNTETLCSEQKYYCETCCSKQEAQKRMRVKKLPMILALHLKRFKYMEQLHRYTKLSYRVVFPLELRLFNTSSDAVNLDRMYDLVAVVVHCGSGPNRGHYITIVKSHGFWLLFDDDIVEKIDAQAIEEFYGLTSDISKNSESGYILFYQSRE
Sequence of USP54 (Q70EL1 whole entry): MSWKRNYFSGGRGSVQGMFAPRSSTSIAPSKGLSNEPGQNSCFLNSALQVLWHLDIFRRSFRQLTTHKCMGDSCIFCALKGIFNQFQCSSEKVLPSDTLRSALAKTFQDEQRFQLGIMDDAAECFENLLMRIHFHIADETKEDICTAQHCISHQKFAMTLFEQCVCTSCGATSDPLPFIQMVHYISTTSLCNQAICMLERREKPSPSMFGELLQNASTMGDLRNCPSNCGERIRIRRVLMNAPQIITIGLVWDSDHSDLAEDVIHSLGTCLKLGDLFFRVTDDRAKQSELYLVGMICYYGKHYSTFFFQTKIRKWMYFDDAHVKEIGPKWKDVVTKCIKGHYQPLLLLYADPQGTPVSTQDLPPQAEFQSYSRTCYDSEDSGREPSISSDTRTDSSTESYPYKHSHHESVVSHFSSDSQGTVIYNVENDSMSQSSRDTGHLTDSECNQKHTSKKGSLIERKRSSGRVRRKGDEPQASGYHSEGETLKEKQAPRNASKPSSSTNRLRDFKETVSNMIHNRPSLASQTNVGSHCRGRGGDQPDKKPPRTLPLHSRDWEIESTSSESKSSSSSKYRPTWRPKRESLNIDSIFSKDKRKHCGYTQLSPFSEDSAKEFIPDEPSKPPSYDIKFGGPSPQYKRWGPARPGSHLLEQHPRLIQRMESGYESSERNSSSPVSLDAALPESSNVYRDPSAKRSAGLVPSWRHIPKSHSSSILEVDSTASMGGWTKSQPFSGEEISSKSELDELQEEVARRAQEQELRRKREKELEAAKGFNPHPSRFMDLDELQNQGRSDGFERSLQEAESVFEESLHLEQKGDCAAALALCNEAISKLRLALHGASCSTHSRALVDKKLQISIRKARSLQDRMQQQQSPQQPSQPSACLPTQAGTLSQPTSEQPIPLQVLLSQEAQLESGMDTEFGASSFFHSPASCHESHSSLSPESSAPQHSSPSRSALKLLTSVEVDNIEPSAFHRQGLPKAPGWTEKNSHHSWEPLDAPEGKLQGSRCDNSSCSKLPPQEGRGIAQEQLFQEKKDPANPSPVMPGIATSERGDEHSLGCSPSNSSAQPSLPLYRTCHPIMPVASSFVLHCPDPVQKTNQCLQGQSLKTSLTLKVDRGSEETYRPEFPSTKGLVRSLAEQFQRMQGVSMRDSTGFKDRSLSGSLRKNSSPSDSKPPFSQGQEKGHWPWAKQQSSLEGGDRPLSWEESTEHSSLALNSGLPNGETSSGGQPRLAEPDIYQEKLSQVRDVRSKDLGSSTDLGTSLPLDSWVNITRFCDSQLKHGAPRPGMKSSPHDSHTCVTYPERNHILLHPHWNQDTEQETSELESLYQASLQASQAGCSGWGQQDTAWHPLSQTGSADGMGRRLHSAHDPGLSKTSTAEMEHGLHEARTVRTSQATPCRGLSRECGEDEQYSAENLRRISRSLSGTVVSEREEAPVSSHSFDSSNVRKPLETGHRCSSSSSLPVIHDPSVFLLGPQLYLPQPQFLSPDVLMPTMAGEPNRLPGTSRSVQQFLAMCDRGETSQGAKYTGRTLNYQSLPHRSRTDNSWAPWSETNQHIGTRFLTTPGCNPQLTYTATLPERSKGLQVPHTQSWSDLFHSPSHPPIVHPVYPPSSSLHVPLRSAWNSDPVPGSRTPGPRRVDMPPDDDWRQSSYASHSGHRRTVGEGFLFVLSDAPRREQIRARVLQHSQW
Sequence of UniProt O00487 (O00487 whole entry): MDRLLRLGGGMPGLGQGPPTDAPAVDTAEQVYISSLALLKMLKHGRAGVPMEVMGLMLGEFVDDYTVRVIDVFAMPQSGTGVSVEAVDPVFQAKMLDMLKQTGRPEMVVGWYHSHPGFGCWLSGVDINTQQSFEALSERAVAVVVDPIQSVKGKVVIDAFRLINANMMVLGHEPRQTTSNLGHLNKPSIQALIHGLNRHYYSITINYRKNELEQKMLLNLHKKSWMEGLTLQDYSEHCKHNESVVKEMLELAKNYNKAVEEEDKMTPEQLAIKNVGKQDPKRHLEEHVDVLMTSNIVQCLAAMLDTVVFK

N#Cc1ccc(CNC(=O)CCl)cc1
inactive: USP42 0.0438 | USP46 0.111 | USP47 0.323 | USP48 -0.167 | USP5 0.0355 | USP54 0.446 | USP7 -0.073 | USP8 -0.338 | USP9X -0.0142 | UniProt O00487 -0.00705

COCC1C=CCCN1C(=O)CCl (stereo not given)
inactive: USP42 -0.485 | USP46 0.0708 | USP47 -0.789 | USP48 -0.152 | USP5 0.0548 | USP54 0.237 | USP7 -0.21 | USP8 -0.0182 | USP9X -0.16 | UniProt O00487 -0.0987

CN(C)C(=O)c1ccc(NC(=O)CCl)cc1
inactive: USP42 -0.0444 | USP46 -0.0105 | USP47 -0.38 | USP48 -0.84 | USP5 0.14 | USP54 -0.408 | USP7 -0.0714 | USP8 -0.446 | USP9X -0.0881 | UniProt O00487 -0.0189

Reference: the supplement of paper PMC11732987, “Enantioselective OTUD7B fragment discovery through chemoproteomics screening and high-throughput optimisation” (Communications Chemistry, 2025)
